# Assay results taken from PubChem BioAssay (NCI).
# This is part of a sample that, as a whole, favours compounds with a hit. Of some 83,000 tested, about 20% had one in any assay.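 Note: values are percent growth. 100 is the growth of untreated cells, values between 100 and 0 indicate rising inhibition; between -100 and 0 indicates cell death.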 Unmarked numbers belong to inactive results. The source made the active and inactive calls. How the source made its calls: active means growth percent below 10; inactive means the rest.
# Legend:
# Assay in all cases: NCI-60 one-dose screen, 48 h (100 = growth as untreated, 0 = no growth, -100 = all killed)
# DU-145 prostate = conditions: 10 µM unless noted
# K-562 leukemia = conditions: 10 µM unless noted
# MALME-3M melanoma = conditions: 10 µM unless noted
# MDA-MB-231 breast = conditions: 10 µM unless noted
# RXF 393 renal = conditions: 10 µM unless noted
# SF-268 CNS = conditions: 10 µM unless noted
# SF-295 CNS = conditions: 10 µM unless noted
# SF-539 CNS = conditions: 10 µM unless noted
# UACC-257 melanoma = conditions: 10 µM
# M14 melanoma = conditions: 10 µM unless noted
# HCT-15 colon = conditions: 10 µM unless noted
# HT29 colon = conditions: 10 µM unless noted
# SNB-75 CNS = conditions: 10 µM unless noted
# SNB-19 CNS = conditions: 10 µM unless noted
# U251 CNS = conditions: 10 µM unless noted
# PC-3 prostate = conditions: 10 µM unless noted
# SK-MEL-5 melanoma = conditions: 10 µM unless noted
# UACC-62 melanoma = conditions: 10 µM unless noted
# LOX IMVI melanoma = conditions: 10 µM unless noted
# SK-MEL-28 melanoma = conditions: 10 µM unless noted
SMILES,growth (DU-145 prostate),growth (K-562 leukemia),growth (MALME-3M melanoma),growth (MDA-MB-231 breast),growth (RXF 393 renal),growth (SF-268 CNS),growth (SF-295 CNS),growth (SF-539 CNS),growth (UACC-257 melanoma),growth (M14 melanoma),growth (HCT-15 colon),growth (HT29 colon),growth (SNB-75 CNS),growth (SNB-19 CNS),growth (U251 CNS),growth (PC-3 prostate),growth (SK-MEL-5 melanoma),growth (UACC-62 melanoma),growth (LOX IMVI melanoma),growth (SK-MEL-28 melanoma)
CN1CCN(Cc2ccc(NC(=O)c3cncc(C#Cc4[nH]nc5ncncc45)c3)cc2C(F)(F)F)CC1,56.6%,12.4%,-5.86% (active),22.9%,43.4%,73.7%,97%,43.4%,86.1%,15%,65.4%,25.8%,78.2%,97.3%,76.8%,81.3%,71.2%,39.6%,13%,37.7%
COc1ccc(CCN2C(=O)/C(=C/c3nc(CO)cs3)SC2=S)cc1,46.1%,60.4%,73.2%,53.2%,51.1%,94.8%,101%,11.2%,91.2%,85.3%,51.2%,103%,73.1%,91.7%,91.9%,74%,98.1%,79.7%,30.8%,97.2%
COc1cc(CNC(=O)/C=C/c2ccccc2)ccc1OCC(=O)NO,103%,88.9%,84.9%,98.4%,111%,101%,102%,100%,91.5%,100%,101%,104%,85.3%,98.9%,101%,91%,100%,92.3%,91.9%,107%
Brc1cccc(/C=N/Nc2nc(N/N=C/c3cccc(Br)c3)nc(N3CCOCC3)n2)c1,27.3%,14.5%,-54% (active),66.1%,-68% (active),68.4%,29.1%,56.4%,35.9%,31.7%,-8.94% (active),6.61% (active),107%,77.9%,42.7%,36.5%,20.7%,56%,5.23% (active),17.1%
CCNC(=O)Oc1ccc(/C(=C(/C)c2ccc(Cl)cc2)c2ccc(OCCN(C)C)cc2)cc1,92.1%,11.7%,13.4%,79.8%,55.8%,75.6%,94.4%,66%,81%,64.2%,47%,15.2%,75.4%,81.1%,58.8%,62.8%,70.7%,86.4%,41.5%,93.4%
C=CCn1c(SCC(=O)Nc2ccc(OC)cc2)nnc1-c1ccc(Cl)cc1,99.5%,89.6%,89.9%,85.3%,86.6%,90.6%,98.1%,94.8%,97.1%,96.3%,73.7%,105%,97.4%,91.7%,105%,95.1%,96.4%,81.5%,93.8%,92.5%
CN1CCN(c2ccc(C(=O)Nc3cccc(-c4cn(-c5ccc(S(N)(=O)=O)cc5)nn4)c3)cc2C(F)(F)F)CC1,92.5%,9.33% (active),71.4%,63.6%,6.63% (active),82.9%,90.4%,46.2%,95.8%,82.2%,41.1%,16.7%,64.9%,86.6%,59.6%,69.8%,90.6%,82.7%,23.1%,72.7%
COc1ccc(/C=C/C(=O)c2nnn(-c3ccc(C(=O)O)cc3)c2C)cc1OC,104%,80.8%,95.8%,96.7%,112%,99.4%,103%,91.7%,97%,92.6%,89.6%,102%,99.1%,96.3%,93.8%,97.7%,103%,90.3%,76.2%,107%
O=C1/C(=C/c2ccccc2[N+](=O)[O-])Oc2ccc(O)cc21,29.8%,4.21% (active),47.8%,30.2%,12.3%,78.5%,88.9%,15.2%,60.3%,54.9%,-31.4% (active),-23.7% (active),54.2%,79.3%,56.9%,57.1%,90.8%,37.1%,-46.2% (active),43.3%
C=CCn1c(SCC(=O)c2ccc(OC)cc2)nnc1-c1ccc(OC)cc1,99.8%,94.7%,96.4%,94.9%,87.9%,95.2%,97.7%,100%,96.8%,90.9%,98.1%,108%,108%,99.7%,102%,99.6%,-20% (active),95.4%,103%,100%
CC(=O)Nc1ccc(NC(=O)Nc2cccc(-c3nc(-c4ccc(NC(=O)c5cccs5)cc4Cl)no3)c2)cc1C(F)(F)F,-15.4% (active),1.01% (active),-84.3% (active),-60.6% (active),-85% (active),-38.8% (active),-62.9% (active),-87.5% (active),-58.4% (active),-59.2% (active),20.2%,-36.4% (active),-73.2% (active),-33.7% (active),-57.4% (active),-64.5% (active),-77.8% (active),-82.4% (active),-88% (active),-90.1% (active)
CCOC(=O)Nc1cccc(-n2cnc3cc(-c4ccc(O)cc4)ccc32)c1,19.7%,7.15% (active),77.7%,33.7%,-12.8% (active),38.9%,14.6%,4.17% (active),83.6%,29.6%,9.71% (active),5.49% (active),3.54% (active),27.1%,19.1%,29.9%,9.15% (active),35.8%,41.2%,63.8%
CS(=O)(=O)c1nccc(-c2c(-c3ccc(F)c(OCc4ccccc4)c3)nc3sccn23)n1,-64% (active),75.9%,115%,93.1%,94.7%,104%,98.5%,95.1%,17.8%,51.7%,79.1%,103%,103%,96.7%,107%,-11.3% (active),96.2%,87%,44.6%,85.9%
CC[C@]12C=CCN3CC[C@]4(C(=C(C(=O)OC)C1)Nc1cc5c(cc14)[C@@H]1[C@H](O5)[C@@H](O)[C@@]4(CC)CC(C(=O)OC)=C5Nc6cc(OC)ccc6[C@@]56CCN1[C@@H]46)[C@@H]32,22.6%,9.45% (active),25%,20.4%,-39.2% (active),14.9%,15.4%,-4.82% (active),29.5%,9.29% (active),-19.9% (active),2.83% (active),21.1%,3.1% (active),3.18% (active),9.02% (active),-2.36% (active),8.98% (active),-85.9% (active),1.92% (active)
